Measurements taken from PubChem BioAssay AID651815 (National Center for Advancing Translational Sciences (NCATS), 2012).
The whole screen tested about 2,100 compounds, of which about 1,100 (52%) were called active. Not shown: some 29% with an inconclusive outcome. Calls follow the shape of the dose curve; as a rule, active = well fitted inhibition curve with a large enough effect; inconclusive = small, poorly fitted or top-dose-only effect; inactive = no such curve, though single readings can be large or run the other way. So high a share suggests a set chosen from earlier hits. The list shows a part of the results.

Biological target: DNA dC->dU-editing enzyme APOBEC-3F (Homo sapiens) (UniProt Q8IUX4)
Sequence (Q8IUX4 whole entry, looked up): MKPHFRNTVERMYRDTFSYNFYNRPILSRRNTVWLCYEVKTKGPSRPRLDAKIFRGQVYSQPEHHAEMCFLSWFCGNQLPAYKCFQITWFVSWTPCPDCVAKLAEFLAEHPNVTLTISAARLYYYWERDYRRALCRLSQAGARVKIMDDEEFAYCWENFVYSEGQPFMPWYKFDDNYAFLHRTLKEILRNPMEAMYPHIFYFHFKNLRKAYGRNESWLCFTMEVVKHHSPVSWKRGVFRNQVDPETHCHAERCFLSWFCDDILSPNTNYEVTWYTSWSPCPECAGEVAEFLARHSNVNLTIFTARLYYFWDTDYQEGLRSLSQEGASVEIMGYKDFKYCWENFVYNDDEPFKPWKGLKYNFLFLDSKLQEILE
Assay: qHTS for inhibitors of Vif-A3F interactions: Cherry picks counterscreen; also: nearly all actives have a fitted effect of over 65% in size
Details: HeLa A3F-eYFP/Vif cells, eYFP fluorescence, 24 h; series mostly up to 46.1 µM
Procedure, shortened: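 HeLa cells stably expressing A3F-eYFP and Vif, cultured overnight, then treated 24 h at 37 degrees C with compounds at several concentrations; yellow fluorescence (488 nm Ex/500-530 nm Em) imaged on Acumen; MG132 positive control.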
Potency is read from the fitted curve at half-maximal effect.

| Structure (SMILES) | Potency |
| --- | --- |
| CC(C)(C)OC(=O)NC(Cc1ccccc1)C(=O)N1CCC(C(=O)NCC(=O)Nc2ccc(F)cc2)CC1 (configuration not stated) | 23.1 µM (active) |
| O=c1[nH]cnc2n[nH]nc12 | 10.3 µM (active) |
| Cc1ccsc1/C=N\NC(=O)c1n[nH]c2c1CCC2 | 3.96 µM (active) |
| Cc1cc(C(F)(F)F)c(C#N)c(SCC(=O)Nc2nc3ccccc3s2)n1 | 16.4 µM (active) |
| Cc1cccc(-c2noc(-c3ccc(NCc4ccco4)c([N+](=O)[O-])c3)n2)c1 | 14.6 µM (active) |
| COc1cc(C2Nc3ccc4ncccc4c3C3=C2C(=O)CCC3)cc(OC)c1O (configuration not stated) | 15.8 µM (active) |
| COc1ccc(NC(=O)C2Cc3c(-c4cccc(C(C)=O)c4)ccnc3O2)cc1 (configuration not stated) | 3.53 µM (active) |
| Cc1cc(N2CCN(c3ccc([N+](=O)[O-])c4cccnc34)CC2)c2ccccc2n1 | 20.6 µM (active) |
| CCOC(=O)N1CCC(Nc2nc3ccccc3n3nnnc23)CC1 | 18.4 µM (active) |
| Cc1cccc(C(=O)NC(=S)N2CCc3ccccc3C2)c1 | inactive |
| COc1ccc2nc3ccccc3nc2c1NC(=O)c1ccc(Br)cc1 | 16.4 µM (active) |
| Cc1ccc(C(=O)CSc2nc(-c3ccccc3)ccc2C#N)cc1 | 16.4 µM (active) |
| CCN(CC)C(=O)Cn1c(=O)n(-c2ccccc2)c(=O)c2c3c(sc21)CCC3 | 23.1 µM (active) |
| COc1cc(N(C)C)c(OC)cc1/C=C/c1ccnc2ccccc12 | 23.1 µM (active) |
| COc1cc(/C=N\Nc2ccc([N+](=O)[O-])cc2)ccc1OCC(=O)Nc1ccc(C)c(C)c1 | 0.651 µM (active) |
| O=[N+]([O-])c1ccc(N/N=C/c2c[nH]c3ccccc23)c(S(=O)(=O)Nc2ccc(Cl)cc2)c1 | 18.4 µM (active) |
| CCN1/C(=C/c2cc[n+](C)cc2)C=Cc2cc(C)ccc21 | 18.4 µM (active) |
| CN1/C(=C\C=C2/SC(=S)NC2=O)C(C)(C)c2ccccc21 | 3.96 µM (active) |
| O=C(O)c1ccc(N/N=C/C(Br)=C/c2ccccc2)cc1 | inactive |
| COCCNC(=O)C(=O)Nc1ccc2c(c1)N(S(=O)(=O)c1cccs1)CCC2 | 2.23 µM (active) |
| COc1ccc2ccccc2c1C1NC(=O)c2ccccc2N1 (configuration not stated) | 4.98 µM (active) |
| CCS(=O)(=O)N1CCc2cc(C(=O)N3CCN(c4cccc(C(F)(F)F)c4)CC3)ccc21 | inactive |

| Structure (SMILES) | Potency |
| --- | --- |
| Cc1cc(/C=C2\SC(=S)N(C)C2=O)c(C)n1-c1ccccc1O | 18.4 µM (active) |
| COc1cc(/C=C2/SC(=Nc3ccc(O)cc3)NC2=O)ccc1O | 13 µM (active) |
| CC(=O)c1cccc(NC(=S)N2c3ccccc3CC2C)c1 (configuration not stated) | inactive |
| CCn1c(/C=C/c2ccc([N+](=O)[O-])o2)nc2ccccc2c1=O | 11.6 µM (active) |
| C/C(=N/Nc1ccc([N+](=O)[O-])cc1)c1c[nH]c2ccccc12 | inactive |
| COc1cccc(N=C2NC(=O)/C(=C/c3cc([N+](=O)[O-])ccc3O)S2)c1 | inactive |
| CCOc1ccc(C(C)=O)cc1COc1cccnc1[N+](=O)[O-] | 9.94 µM (active) |
| Cc1ccc2[nH]cc(/C=C/c3cc[n+](C)cc3)c2c1 | 6.27 µM (active) |
| Cc1ccc(C(=O)CSC2=C(C#N)C(c3ccco3)C3=C(CCCC3=O)N2)cc1 (configuration not stated) | 9.94 µM (active) |
| CC(=O)/C(N=Nc1cc(C)ccc1O)=C(\C)O | 16.4 µM (active) |
| O=C(NCc1cccc(F)c1)c1cccc2c1C(=O)c1ccc(N3CCCC3)cc1S2(=O)=O | 17.7 µM (active) |
| Cc1ccc2c(c1)Sc1c(ccc3ccccc13)N2 | 16.4 µM (active) |
| CC(C)Cn1c(N)c(C(=O)COC(=O)c2ccc([N+](=O)[O-])o2)c(=O)n(C)c1=O | inactive |
| Cc1cc(/C=C2\SC(=S)N(Cc3ccco3)C2=O)c(C)n1-c1cccnc1 | 20.6 µM (active) |
| N#CC1=C2SCC(O)(c3ccccc3)N2C(=O)CC1c1ccccc1 (configuration not stated) | 4.98 µM (active) |
| CC(=O)N/N=C/c1cc(C(C)(C)C)cc(/C=N/NC(C)=O)c1O | 23.1 µM (active) |
| O=S(=O)(Nc1ccc(C(O)(C(F)(F)F)C(F)(F)F)cc1)c1ccc(Cl)c2nonc12 | inactive |
| Cc1noc(C)c1COc1cccc(C(=O)OCC(=O)N2CC(=O)Nc3ccccc32)c1 | 6.27 µM (active) |
| CCCOc1ccccc1C1CC(=O)NC2=C1C(=O)CCC2 (configuration not stated) | 7.04 µM (active) |
| Cc1ccc2nc(/C(C#N)=C/c3ccc(-c4cccc(Cl)c4)o3)[nH]c2c1 | 8.2 µM (active) |
| Cc1cc(NC(=O)/C(C#N)=C\c2ccc(-c3ccc(SC(F)F)cc3)o2)n(-c2ccccc2)n1 | 8.2 µM (active) |
| CCN1C(=O)/C(=C2/Sc3ccc(OC)cc3N2C)SC1=Nc1cccc(O)c1 | 17.7 µM (active) |

| Structure (SMILES) | Potency |
| --- | --- |
| CCc1ccc2nc(SCC(=O)Nc3ccccc3N3CCOCC3)c(C#N)cc2c1 | 2.59 µM (active) |
| Cc1ccc(C=Nc2ccccc2C(N)=O)s1 | 3.96 µM (active) |
| COc1ccc(OC)c(NS(=O)(=O)c2ccc(Cl)s2)c1 | 11.2 µM (active) |
| Cc1ccc2nc(-c3ccccn3)c(Nc3ccccc3C)n2c1 | inactive |
| COc1ccc(NC(=S)Nc2ncccc2C)c(OC)c1 | inactive |
| CCN(CC)c1ccc2cc(-c3nc4ccccc4n3C)c(=O)oc2c1 | 7.31 µM (active) |
| C[n+]1ccc(/C=C/c2cc[n+](C)c3ccccc23)c2ccccc21 | inactive |
| Cc1ccc2c(Cl)c(C)c(N3CCCC3)nc2n1 | inactive |
| COc1ccc(NC(=O)C2(C)Cc3c(-c4cccc(C(N)=O)c4)ccnc3O2)cc1 (configuration not stated) | 6.27 µM (active) |
| CCN(Cc1ccccc1)c1ccc(/C=C/c2nccc3ccccc23)cc1 | 20.6 µM (active) |
| CCN1/C(=C/c2ccc3ccccc3[n+]2CC)C=Cc2ccccc21 | inactive |
| Cn1cccc1/C=C1\SC(=Nc2ccc(O)cc2)NC1=O | 6.27 µM (active) |
| CC[n+]1cc(C)ccc1/C=C/c1ccc(N(C)C)cc1 | 17.7 µM (active) |
| CCCSc1nnc(N2C(=O)C(O)=C(C(=O)c3ccco3)C2c2ccccc2F)s1 (configuration not stated) | inactive |
| COc1ccc(C(=O)/C=C/Nc2ccc([N+](=O)[O-])cc2C)c(OC)c1 | 18.4 µM (active) |
| CCOC(=O)c1c(C)sc(-c2c(-c3ccccc3)[nH]c3[nH]c(=O)[nH]c(=O)c23)c1O | 23.1 µM (active) |
| COc1ccc(OC)c(C2CC(=O)c3c([nH]c(C(=O)OCC4CCCO4)c3C)C2)c1 (configuration not stated) | 12.5 µM (active) |
| COc1cc(C2Sc3ccccc3NC3=C2C(=O)OC3)cc(OC)c1OC (configuration not stated) | 17.7 µM (active) |
| CC(/C=N/NC(=O)c1cc(-c2ccccc2)nc2ccccc12)=C\c1ccco1 | 3.14 µM (active) |
| N=C1/C(=C\c2coc3ccccc3c2=O)C(=O)N=C2SC(c3ccncc3)=NN12 | 20.6 µM (active) |
| CCSc1nccc(-c2nn(-c3ccc(C)cc3)ccc2=O)n1 | 7.04 µM (active) |
| O=C1/C(=C\c2cc([N+](=O)[O-])ccc2O)SC(=S)N1Cc1ccc(Cl)cc1 | 9.2 µM (active) |

| Structure (SMILES) | Potency |
| --- | --- |
| COc1cc2c(cc1OC)CN(C(=O)/C=C/c1cccs1)CC2 | 2.8 µM (active) |
| Nc1c(C(=O)Nc2nc3ccccc3s2)sc2nc(-c3cccs3)ccc12 | 18.4 µM (active) |
| CN[C@H]1CCc2cc(OC)c(OC)c(OC)c2-c2ccc(N(C)CC(OC)OC)c(=O)cc21 | 2.8 µM (active) |
| COc1ccccc1NS(=O)(=O)c1cc([N+](=O)[O-])ccc1N/N=C/c1c(C)[nH]c2ccccc12 | 3.96 µM (active) |
| Oc1cccc(Nc2nc(O)c(/C=C3\C=Nc4ccccc43)s2)c1 | 20.6 µM (active) |
| CN(C)c1ccc(/C=C/c2ccnc3c(N)cccc23)cc1 | 18.4 µM (active) |
| O=C1OCC2=C1C(c1ccc3c(c1)OCO3)c1cc3c(cc1O2)OCO3 (configuration not stated) | 1.25 µM (active) |
| Cc1cc2nc3s/c(=C/c4ccc(-c5ccccc5C(=O)O)o4)c(=O)n3c2cc1C | 11.6 µM (active) |
| COc1cccc(C2=CC(c3ccccc3)n3nnnc3N2)c1 (configuration not stated) | 1.98 µM (active) |
| Cc1cccc2cc3c(N)c(C(=O)N4CCOCC4)sc3nc12 | 16.4 µM (active) |
| Cc1cccc2cc(C#N)c(SCC(=O)N3CC(=O)Nc4ccccc43)nc12 | 7.9 µM (active) |
| NC(=O)c1ccccc1NC(=S)NC(=O)CCc1ccccc1 | 9.94 µM (active) |
| CCCCOc1ccc(-c2cc(C(F)(F)F)c(C#N)c(SCC(=O)O)n2)cc1 | 18.4 µM (active) |
| O=[N+]([O-])c1ccc(-c2ccc(/C=N/Nc3nc(NCc4ccccc4)nc(N4CCOCC4)n3)o2)cc1 | 18.4 µM (active) |
| Cc1ccc(C2=NN(S(=O)(=O)c3ccccc3)C(c3ccccc3O)C2)cc1 (configuration not stated) | 18.4 µM (active) |
| N#Cc1c(-c2ccccc2)c(-c2ccccc2)nn(CC(=O)NNC(=O)Nc2ccccc2)c1=O | 4.44 µM (active) |
| Oc1ccc(C=NNC(=S)Nc2ccc(F)cc2)c(O)c1 | inactive |
| O=C1CC(c2cc(F)ccc2F)c2cc3c(cc2N1)CCC3 (configuration not stated) | 3.14 µM (active) |
| COc1ccc(NC(=O)CN2C(=O)C3(SCC(=O)N3c3ccccc3)c3ccccc32)cc1Cl (configuration not stated) | inactive |
| Cc1ccc2nc(-c3ccccn3)c(NC3CCCC3)n2c1 | inactive |
| N#C/C(=C\c1ccc(-c2ccc(F)cc2F)o1)c1nc2ccccc2[nH]1 | 20.6 µM (active) |
